Eight molecules from PubChem BioAssay (NCI) can be followed below.

The nature of assay [1]: NCI Yeast Anticancer Drug Screen. Data for the rad50 strain (AID 155).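 Note: 0% = growth of vehicle-only cultures of the same strain.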 The conditions noted are these: S. cerevisiae rad50 strain growth inhibition, active compounds read high. In outline: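 Growth of the mutant yeast was measured after compound exposure and referenced to vehicle-treated cultures.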
A short description of assay [2]: NCI Yeast Anticancer Drug Screen. Data for the mec2-1 strain (AID 157). As to conditions: S. cerevisiae mec2-1 strain, active compounds read high. In outline: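 mec2-1 yeast strain, carrying an alteration in DNA damage repair or cell cycle control, was exposed to compounds; growth inhibition was measured relative to vehicle-treated controls.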
A short description of assay [3]: NCI Yeast Anticancer Drug Screen. Data for the sgs1 mgt1 strain (AID 161).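 Note: 0% = growth of cultures given vehicle only.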 As to conditions: S. cerevisiae sgs1 mgt1 strain, active compounds read high. In outline:
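This yeast growth screen uses a strain with defined DNA-repair lesions; compound-treated growth is compared with vehicle-treated growth.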

Assay [4] can be described thus: NCI Yeast Anticancer Drug Screen. Data for the cln2 rad14 strain (AID 165).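 Note: 0% = growth equal to vehicle treated cultures.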 As to conditions: S. cerevisiae cln2 rad14 strain, active compounds read high. The gist of the method: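 Yeast carrying cln2 and rad14 alterations (cell cycle control and DNA damage repair) were exposed to compounds. Growth inhibition was measured against vehicle-treated controls.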
Assay [5] is described as follows: NCI Yeast Anticancer Drug Screen. Data for the bub3 strain (AID 167). As to conditions: S. cerevisiae bub3 mutant strain, active compounds read high. The gist of the method: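 Whole-cell yeast assay. The mutant strain was incubated with compounds, and growth inhibition was determined by comparison with vehicle-treated cells.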
The nature of assay [6]: NCI Yeast Anticancer Drug Screen. Data for the mlh1 rad18 strain (AID 175). The conditions noted are these: S. cerevisiae mlh1 rad18 strain growth inhibition, active compounds read high. The gist of the method: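 Growth inhibition of the yeast strain was measured after compound exposure and expressed relative to vehicle-treated controls. The strain carries defined defects in DNA damage repair.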

Setting [7] is: at 5.0 µM (retest, dose inferred, filed as 0.5).
The mark [8] stands for this setting: at 50.0 µM (retest, dose inferred, filed as 5.0).

Several values for one entry are separate records, joined by “and”; a condition that tells them apart may be missing. Equal values may be shown once. This is part of a sample that, as a whole, favours compounds with a hit. Of some 79,000 tested, about 15% had one in any assay. Values without a mark were called inactive. Activity calls are given as the source filed them. Cut-off read from the data, not from the text of the source: active = growth inhibition above about 70%; inactive = the rest.

Turning to `O=C(O)CP(=O)(c1ccccc1)c1ccccc1.O=C(O)CP(=O)(c1ccccc1)c1ccccc1.[Cd]`, the growth inhibition is 33% in assay [1] (setting [7]); 88% (active) in assay [1] (setting [8]); 83.4% (active) in assay [1] (at 50.0 µM); 40% in assay [2] (setting [7]); 51% in assay [2] (setting [8]); 42.6% in assay [2] (at 50.0 µM). The growth inhibition was 11% in assay [3] (setting [7]); 47% in assay [3] (setting [8]); 56% in assay [3] (at 50.0 µM); -3% in assay [4] (setting [7]); 48% in assay [4] (setting [8]); 58.9% in assay [4] (at 50.0 µM). The growth inhibition in assay [5] (setting [7]) was 4%; in assay [5] (setting [8]), 43%; in assay [5] (at 50.0 µM), 26.9%; in assay [6] (setting [7]) it was 17%; in assay [6] (setting [8]) it was 57%; in assay [6] (at 50.0 µM), 57.8%.
Take `c1ccc(CCNCc2ccccc2)cc1`: the growth inhibition is -2% in assay [1] (setting [7]); 3% in assay [1] (setting [8]); -2.35% and 6.05% in assay [1] (at 50.0 µM); -2% in assay [2] (setting [7]); 2% in assay [2] (setting [8]); 6.45% and 3.8% in assay [2] (at 50.0 µM). Besides, the growth inhibition was -4% in assay [3] (setting [7]); 0% in assay [3] (setting [8]); -7.05% and -3.9% in assay [3] (at 50.0 µM); 0% in assay [4] (setting [7]); 4% in assay [4] (setting [8]); 54% and -3.45% in assay [4] (at 50.0 µM). For the same molecule, the growth inhibition in assay [5] (setting [7]) is 5%; in assay [5] (setting [8]) it was 4%; in assay [5] (at 50.0 µM), -7.5% and 16.1%; in assay [6] (setting [7]), 3%; in assay [6] (setting [8]) it was 6%; in assay [6] (at 50.0 µM), 0.4% and 3.2%.
Take `O=[N+]([O-])C(Br)CO` (centres undefined): the growth inhibition in assay [1] (setting [7]) is 2%; in assay [1] (setting [8]) it was 91% (active); in assay [1] (at 50.0 µM) it was 76% (active); in assay [2] (setting [7]), 2%; in assay [2] (setting [8]) it was 99% (active); in assay [2] (at 50.0 µM) it was 89% (active). In addition, the growth inhibition in assay [3] (setting [7]) is 3%; in assay [3] (setting [8]), 94% (active); in assay [3] (at 50.0 µM), 79% (active); in assay [4] (setting [7]) it was 9%; in assay [4] (setting [8]), 95% (active); in assay [4] (at 50.0 µM), 84.8% (active). The growth inhibition is 7% in assay [5] (setting [7]); 99% (active) in assay [5] (setting [8]); 94% (active) in assay [5] (at 50.0 µM); 4% in assay [6] (setting [7]); 97% (active) in assay [6] (setting [8]); 88.1% (active) in assay [6] (at 50.0 µM).
Take `ClCCN(CCCl)c1ccc(C=NCCCCN=Cc2ccc(N(CCCl)CCCl)cc2)cc1`: the growth inhibition in assay [1] (setting [7]) was 3%; in assay [1] (setting [8]), 82% (active); in assay [1] (at 50.0 µM), 88.8% (active); in assay [2] (setting [7]) it was 10%; in assay [2] (setting [8]), 47%; in assay [2] (at 50.0 µM), 47%. For the same molecule, the growth inhibition is 8% in assay [3] (setting [7]); 62% in assay [3] (setting [8]); 82.8% (active) in assay [3] (at 50.0 µM); -10% in assay [4] (setting [7]); 82% (active) in assay [4] (setting [8]); 88.6% (active) in assay [4] (at 50.0 µM). The growth inhibition in assay [5] (setting [7]) was -10%; in assay [5] (setting [8]) it was 3%; in assay [5] (at 50.0 µM) it was 7.15%; in assay [6] (setting [7]) it was 63%; in assay [6] (setting [8]), 95% (active); in assay [6] (at 50.0 µM), 85.8% (active).
For `C[C@]12CC[C@H](OC(=O)COc3ccc(N(CCCl)CCCl)cc3)C[C@@H]1CC[C@@H]1[C@@H]2CC[C@]2(C)NC(=O)CC[C@@H]12`, the growth inhibition was 17% in assay [1] (setting [7]); 50% in assay [1] (setting [8]); 70% (active) in assay [1] (at 50.0 µM); 7% in assay [2] (setting [7]); 11% in assay [2] (setting [8]); 49.2% in assay [2] (at 50.0 µM). The growth inhibition is 19% in assay [3] (setting [7]); 57% in assay [3] (setting [8]); 19.1% in assay [3] (at 50.0 µM); 17% in assay [4] (setting [7]); 36% in assay [4] (setting [8]); 5.4% in assay [4] (at 50.0 µM). The growth inhibition in assay [5] (setting [7]) is 22%; in assay [5] (setting [8]), 59%; in assay [5] (at 50.0 µM), 16.1%; in assay [6] (setting [7]) it was 25%; in assay [6] (setting [8]), 48%; in assay [6] (at 50.0 µM), 8.2%.
`Nc1nc(N)c(-c2ccc(Cl)c(Cl)c2)c(CCc2ccc(CNC(=O)c3cc(S(=O)(=O)F)ccc3Cl)cc2)n1`: the growth inhibition was -4% in assay [1] (setting [7]); 49% in assay [1] (setting [8]); 50.5% in assay [1] (at 50.0 µM); -4% in assay [2] (setting [7]); 54% in assay [2] (setting [8]); 96% (active) in assay [2] (at 50.0 µM). In addition, the growth inhibition in assay [3] (setting [7]) is -3%; in assay [3] (setting [8]), 50%; in assay [3] (at 50.0 µM), 66.8%; in assay [4] (setting [7]) it was -7%; in assay [4] (setting [8]), 47%; in assay [4] (at 50.0 µM), 12.5%. The growth inhibition in assay [5] (setting [7]) was -2%; in assay [5] (setting [8]), 45%; in assay [5] (at 50.0 µM), 74.7% (active); in assay [6] (setting [7]), -3%; in assay [6] (setting [8]), 53%; in assay [6] (at 50.0 µM) it was 94.5% (active).
As for `CC(C)(C)OOC(=O)c1ccccc1`, the growth inhibition in assay [1] (setting [7]) was 26%; in assay [1] (setting [8]), 99% (active); in assay [1] (at 50.0 µM), 37.6%; in assay [2] (setting [7]), 11%; in assay [2] (setting [8]) it was 99% (active); in assay [2] (at 50.0 µM), 18.4%. The growth inhibition is 14% in assay [3] (setting [7]); 93% (active) in assay [3] (setting [8]); 29% in assay [3] (at 50.0 µM); 14% in assay [4] (setting [7]); 99% (active) in assay [4] (setting [8]); 0.5% in assay [4] (at 50.0 µM). The growth inhibition in assay [5] (setting [7]) is 3%; in assay [5] (setting [8]), 99% (active); in assay [5] (at 50.0 µM), 3.1%; in assay [6] (setting [7]), 26%; in assay [6] (setting [8]) it was 99% (active); in assay [6] (at 50.0 µM) it was 75.3% (active).
For the molecule `Cc1ccc(S(=O)(=O)OC2CCC3C4CC=C5CC(SC(=N)N)CCC5(C)C4CCC23C)cc1` (centres undefined), the growth inhibition was 67% in assay [1] (setting [7]); 82% (active) in assay [1] (setting [8]); 47.9% in assay [1] (at 50.0 µM); 37% in assay [2] (setting [7]); 28% in assay [2] (setting [8]); 29.6% in assay [2] (at 50.0 µM). In addition, the growth inhibition was 96% (active) in assay [3] (setting [7]); 95% (active) in assay [3] (setting [8]); 94.1% (active) in assay [3] (at 50.0 µM); 4% in assay [4] (setting [7]); 6% in assay [4] (setting [8]); 3% in assay [4] (at 50.0 µM). Further, the growth inhibition is 51% in assay [5] (setting [7]); 36% in assay [5] (setting [8]); 26.1% in assay [5] (at 50.0 µM); 51% in assay [6] (setting [7]); 44% in assay [6] (setting [8]); 66.3% in assay [6] (at 50.0 µM).
